Sampled rows, rich in hits. Any-hit rate of the full collection: about 9.3%.
Vaccinia Venus – inhibitors of vaccinia virus (Venus reporter); Vaccinia virus Venus reporter expression, fluorescence; Potency, µM (series often up to 36.5 µM), inactives show at the top dose activity change, negative = inhibition, hits mostly inhibitors; 330,000 tested, 0.46% active; calls by dose curve; tested in A549 cells; further: potency means the concentration at half of the fitted maximal effect; nearly all actives have a fitted effect of over 30% in size
FMDV inh – blocks foot and mouth disease virus. AID 1159524. FMDV antiviral cell-based qHTS. Potency, µM (doses to about 57.9 µM), without a hit: top-dose activity change, negative = inhibition, most hits filed as inhibitors. 410,000 tested, 1.2% active; calls by dose curve; tested in HEK293T cells; further: read-out not given here; potency means the concentration at half of the fitted maximal effect; nearly all actives have a fitted effect of over 45% in size
HCV inh – blocks hepatitis C virus | 340,000 tested, 3.4% active | AID 651820 | Huh7.5.1 HCVcc-Cre infection, luciferase reporter, 44 h | Potency, µM (series often up to 41.8 µM), without a hit: at the top dose activity change, negative = inhibition, usual class: inhibitors; further: potency means the concentration at half of the fitted maximal effect
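Seed cells (1,000/well) for 4 h; treat with compound and infect with HCVcc-Cre, moi about 0.5. Incubate 44 h, then detect luciferase activity.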
Sm TGR block – inhibitors of Schistosoma mansoni thioredoxin glutathione reductase. Q962Y6. purified TGR, DTNB reduction, TNB absorbance 405 nm. Potency, µM (titrated, usually from 114 µM), without a hit: at the highest dose activity change, negative = inhibition, most hits filed as inhibitors. 360,000 tested, 3% active. AID 485364; further: potency means the concentration at half of the fitted maximal effect; nearly all actives have a fitted effect of over 60% in size
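First, TGR (20 nM dispensed) and NADPH were mixed with compound. Second, a 15 min room-temperature incubation followed. Third, further NADPH and then DTNB were added to start the reaction. Finally, TNB absorbance was monitored kinetically.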
HCMV inh – blocks human cytomegalovirus replication. HFF cells, HCMV-luciferase reporter, 72 h; hits give low values. activity change, negative = inhibition, % at 57.5 µM. 410,000 tested, 4.5% active; in the data active means activity change below about -60%; inconclusive means no clear call, values can overlap the other calls; inactive means above about -39%
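Human foreskin fibroblasts infected with luciferase-reporter HCMV at MOI 1 PFU/cell, compounds at two doses. Luciferase measured 72 h post infection; normalized to buffer-only basal and Salinomycin (10uM) controls.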
VACV mCherry inh – vaccinia inhibition (mCherry reporter). AID 720579. Vaccinia virus mCherry reporter infection, fluorescence. Potency, µM (titrated, usually from 36.5 µM), for the others: top-dose activity change, negative = inhibition, usual class: inhibitors. 310,000 tested, 0.63% active; calls by dose curve; tested in A549 cells; further: potency means the concentration at half of the fitted maximal effect; nearly all actives have a fitted effect of over 35% in size
* marks the source's active call; other numbers are inactive results; i = inactive; ? = inconclusive; . = no result shown; [ ] = another dose, or the depositor's remark. Unless noted, the call rests on the fitted dose curve; in most records, active means well fitted curve in the direction sought with a large enough effect; inconclusive means small, poorly fitted or top-dose-only effect, or another doubt; inactive means no such curve, though single readings can be large; an effect the other way counts as inactive or inconclusive. On the % scale 0 is the no-effect control and ±100 the full control effect.

SMILES	Vaccinia Venus	FMDV inh	HCV inh	Sm TGR block	HCMV inh	VACV mCherry inh
Cc1oc(-c2cccc(Cl)c2)nc1CN1CCC(C(=O)NCCCN2CCN(c3cccc(Cl)c3)CC2)CC1	?	?	.	3%	-5	?
CCc1ccc(C2=NN(S(C)(=O)=O)C(c3cccs3)C2)cc1 (stereo not given)	.	9%	-15%	-23%	42	.
CC(NC(=O)Nc1nnc(C(F)(F)F)s1)(C(F)(F)F)C(F)(F)F	2.5µM*	?	2.8µM*	2%	-98*	4µM*
Cc1ccc(OCC(=O)Nc2ccc3c(c2)nc(CCN2CCC(C)CC2)n3C)cc1	-30%	-11%	13µM*	0%	-70*	-12%
COc1ccc(C(=O)NC(C)c2ccncc2)cc1S(=O)(=O)N(C)Cc1ccccc1 (stereo not given)	.	-13%	0%	-22%	-4	.
COc1ccccc1NC(=O)Cn1c(=O)n(Cc2cccs2)c(=O)c2cccnc21	-18%	-14%	.	1%	-64*	-13%
Cc1occc(=O)c1OCc1ccccc1	-4%	7%	5%	-6%	?	0%
CCOC(=O)c1cc(-c2ccccc2)n(CCC(=O)Nc2ccc(C(F)(F)F)cc2)c1C	-24%	?	.	7%	-98*	-30%
Cc1ccc(O)c(-c2cc(-c3ccccc3C)[nH]n2)c1	?	27%	11µM*	1%	54	?
O=C(NCc1ccccc1)c1ccc2nc(-c3ccco3)c(-c3ccco3)nc2c1	-4%	0%	-8%	1.4µM*	44	-9%
CC1COC2=C1C(=O)C(=O)c1c2ccc2c1CCCC2(C)C (stereo not given)	9%	-9%	.	.	.	-5%
COc1ccccc1-c1ccc(SCC(=O)NCCc2ccccc2)nn1	-13%	-3%	-16%	3%	-13	-10%
C=CCOc1ccc(CN(C)CC(O)COc2cccc3ccccc23)cc1 (stereo not given)	-20%	-26%	32µM*	-21%	54	-22%
Cc1ccc(CN(c2ccc(C(=O)Nc3cccnc3)cc2)S(C)(=O)=O)cc1	.	?	-2%	0%	-15	.
Cc1nc(-c2ccc(C)c(N3CCN(C(=O)Nc4cccc(Cl)c4C)CC3)c2)no1	?	?	.	3%	-88*	-14%
COc1ccc(C2=NS(=O)(=O)N(C)C(C(=O)Nc3ccc(C(C)=O)cc3)=C2)cc1OC	-20%	?	11µM*	5%	?	-21%
COc1cccc(OC)c1C1=CC(=O)C[C@H](c2ccc3c(c2)OCO3)C1	-27%	2%	?	1%	-17	?
Cc1c(P(=S)(c2ccccc2)c2ccccc2)[n+]2ccccc2n1C/C=C/c1ccccc1	.	?	.	.	-99*	.
N=c1n(Cc2ccc(Cl)cc2)c2ccccc2n1CC(O)COc1ccccc1 (stereo not given)	?	?	13µM*	0%	-102*	28µM*
NC(=O)c1ccc(NC(=O)c2ccc3c(c2)CCN3S(=O)(=O)c2ccccc2)cc1	-9%	7%	?	0%	32	-6%
COc1ccccc1NC(=O)CCS(=O)(=O)c1ccc2c(c1)NC(=O)C(C)S2 (stereo not given)	.	-13%	-16%	-34%	.	.
Cc1ccc(C)c(C2=NNC(=NCc3ccccc3)SC2)c1	-15%	6%	?	-13%	-66*	-8%
Clc1ccc(C(c2ccc(Cl)cc2)n2cc[n+](CC(OCc3ccc(Cl)cc3Cl)c3ccc(Cl)cc3Cl)c2)cc1 (stereo not given)	11µM*	?	?	-35%	-99*	?
CCOC(=O)c1cc(CC)sc1NC(=O)C1CC(=O)NN1Cc1ccccc1 (stereo not given)	-28%	-30%	5.6µM*	-1%	23	?
CCOc1cccc(CN2CCC(Oc3ccc(C(=O)N4CCCC4)cc3)CC2)c1	-10%	-3%	1%	-9%	18	i
SMILES	Vaccinia Venus	FMDV inh	HCV inh	Sm TGR block	HCMV inh	VACV mCherry inh
COc1ccc(-c2cc(-c3ccc(C)cc3)n[nH]2)c(O)c1	-30%	43%	?	-1%	126	-26%
Nc1ccc(O)c2c1C(=O)c1ccccc1C2=O	192%	-24%	5µM*	-6%	-34	210%
O=S(=O)(c1c(Cl)cc(Br)cc1Cl)N1CCN(C(=S)NC2CC2)CC1	-13%	-16%	25µM*	.	?	-9%
COc1ccc(-c2n[nH]c(C)c2-c2ccc(Cl)cc2)c(O)c1	?	?	?	-20%	?	.
Cc1ccc(CNC(=O)c2cc3c(=O)n(C)c4ccccc4c3n2C)cc1	.	-2%	15%	9%	-6	.
CN1CC(C(=O)c2ccc([N+](=O)[O-])cc2)C(c2ccc(Cl)cc2)C1 (stereo not given)	-12%	-18%	-14%	?	-64*	?
COc1ccc(OC)c(NC(=O)C(C)Oc2ccc(Br)cc2)c1 (stereo not given)	2%	-11%	11µM*	18%	?	-13%
Cc1ccc(Nc2nc(NCc3ccccc3)nc3ccsc23)c(C)c1	?	?	.	.	-62*	?
O=c1c2ccccc2nc(/C=C/c2ccccn2)n1-c1ccccc1	.	?	-3%	2%	?	.
Cc1cc(=O)[nH]c(NN=Cc2cc(Br)ccc2O)n1	?	-4%	?	.	-100*	2µM*
COc1ccc([C@H]2CC(=O)C=C(c3cccc(C(C)C)c3)C2)cc1OC	?	25µM*	?	-2%	-27	?
CN1C(=O)C(Cc2nc3ccccc3c(=O)n2-c2ccccc2)c2ccccc21 (stereo not given)	.	-15%	15%	-1%	-23	.
C=CCS(=O)(=O)c1nc2ccccc2s1	?	?	?	14µM*	-97*	.
COc1ccc(CN2CCN(S(=O)(=O)c3ccc(F)cc3)CC2)cc1OC	-17%	-30%	-24%	-8%[11.4 µM]	-60*	-9%
CCOC(=O)C1CCN(C(=O)c2oc3ccc(S(=O)(=O)N4CC(C)CC(C)C4)cc3c2C)CC1 (stereo not given)	.	-29%	4.5µM*	2%	-33	.
O=C(OCc1cccc(C(F)(F)F)c1)c1ccc(-c2nnn(Cc3ccc(F)cc3)n2)cc1	-5%	-9%	.	2%	-5	-1%
O=[N+]([O-])c1ccc(/C=N/NC(=S)Nc2ccc(Cl)cc2Cl)s1	.	-21%	?	45µM*	-64*	.
Cc1ccc(C)c(NC(=O)CSc2ccc(S(=O)(=O)N3CCCC3)cn2)c1	.	-7%	-29%	-27%	-5	.
O=C1N(c2cccc3ccccc23)C(c2ccccc2)N2CCCN12 (stereo not given)	-25%	-1%	3%	1%	-7	i
CCOC(=O)C1(Cc2cccc(F)c2)CCN(C(=O)C2CCC2)CC1	.	10%	1%	-1%	-14	.
CC(C)Cc1nnc(NC(=O)CCC(=O)N2CCN(S(=O)(=O)c3ccccc3)CC2)s1	-19%	-16%	5%	6%	9	-15%
O=C1c2ccccc2C(=O)N1Cc1ccco1	1%	1%	11%	1%	-9	-9%
CCOC(=O)C1(c2ccccc2)CCN(CCC(=O)Nc2cccc(Br)c2)CC1	?	-33%	11µM*	4%	?	?

From PubChem BioAssay
